About 83,000 compounds went through this panel and 20% of them were active in at least one assay; those are over-represented in the sample as a whole.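 How to read the values: 0–100, growth inhibition (40 = 60% inhibited); 0, no net growth; -100 to 0, cell death (-40 = 40% of starting cells died; -100 = all dead).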 The source made the active and inactive calls. How the source made its calls: active means growth percent below 10; inactive means the rest.
Experiments:
Test in all cases: NCI-60 one-dose screen, 48 h (100 = growth as untreated, 0 = no growth, -100 = all killed)
SN12C renal = conditions: 10 µM
UO-31 renal = conditions: 10 µM
TK-10 renal = conditions: 10 µM unless noted
ACHN renal = conditions: 10 µM
CAKI-1 renal = conditions: 10 µM
A498 renal = conditions: 10 µM
CCRF-CEM leukemia = conditions: 10 µM
MOLT-4 leukemia = conditions: 10 µM

Measured: growth

c1ccc2c(c1)Sc1ccccc1S2
inactive: SN12C renal 93.2% | UO-31 renal 98.9% | TK-10 renal 99.4% | ACHN renal 109% | CAKI-1 renal 103% | A498 renal 94.3% | CCRF-CEM leukemia 97.3% | MOLT-4 leukemia 111%

COc1cccc(COC(=O)Nc2ccccc2)c1OC
inactive: SN12C renal 96.9% | UO-31 renal 99.5% | TK-10 renal 107% | ACHN renal 104% | CAKI-1 renal 88.5% | A498 renal 105% | MOLT-4 leukemia 100%

CC(CN1CCCCC1)NC(=O)c1scnc1-c1ccccc1 (stereo not given)
inactive: SN12C renal 106% | UO-31 renal 83.7% | TK-10 renal 98.1% | ACHN renal 109% | CAKI-1 renal 87.3% | MOLT-4 leukemia 104%

O=S(=O)(O)c1cc(O)c2c(N=Cc3ccccc3O)c(S(=O)(=O)O)ccc2c1
inactive: SN12C renal 109% | UO-31 renal 73.2% | TK-10 renal 118% | ACHN renal 101% | CAKI-1 renal 96.2% | A498 renal 107% | MOLT-4 leukemia 99.2%

COc1ccc(/C=C/c2cccc[n+]2C)cc1
inactive: SN12C renal 110% | UO-31 renal 64.9% | ACHN renal 91% | CAKI-1 renal 63% | A498 renal 71% | MOLT-4 leukemia 102%

O=C(Cc1ccccc1)Cc1ccccc1
inactive: SN12C renal 104% | UO-31 renal 98% | ACHN renal 98.1% | CAKI-1 renal 97.9% | A498 renal 101% | CCRF-CEM leukemia 98.3% | MOLT-4 leukemia 96.7%

COc1ccccc1N1CCN(C(=S)Nc2ccccc2)CC1
inactive: SN12C renal 100% | UO-31 renal 75.3% | TK-10 renal 95.6% | ACHN renal 100% | MOLT-4 leukemia 78.7%

O=C(Nc1cccc(NC(=O)Nc2cc(C(F)(F)F)ccc2Cl)c1)Nc1cc(C(F)(F)F)ccc1Cl
inactive: SN12C renal 22%
active: UO-31 renal 0.156% | TK-10 renal -13.8% | ACHN renal 9.11% | CAKI-1 renal -2.82% | A498 renal -3.96% | CCRF-CEM leukemia 5.91% | MOLT-4 leukemia 2.16%

Cc1ccccc1C1N=C2Oc3ccccc3C=C2C(=O)N1 (stereo not given)
inactive: SN12C renal 43.3% | UO-31 renal 52% | TK-10 renal 53.7% | ACHN renal 50.6% | CAKI-1 renal 31.1% | CCRF-CEM leukemia 38.4% | MOLT-4 leukemia 44%
active: A498 renal -11.6%

CC[N+](C)(CC)CCO
inactive: SN12C renal 98% | UO-31 renal 92% | TK-10 renal 95.3% | ACHN renal 106% | CAKI-1 renal 94% | A498 renal 109% | MOLT-4 leukemia 101%

CC(C(=O)O)(C1CCCCC1)C1(O)CCCCC1 (stereo not given)
inactive: SN12C renal 100% | UO-31 renal 84.9% | TK-10 renal 91.1% | ACHN renal 107% | CAKI-1 renal 96.7% | MOLT-4 leukemia 94.3%

O=C(CCl)N1CCN(C/C=C/c2ccccc2)CC1
inactive: SN12C renal 64.6% | UO-31 renal 93.1% | TK-10 renal 85.6% | ACHN renal 95.8% | CAKI-1 renal 99.3% | A498 renal 94% | CCRF-CEM leukemia 21.7% | MOLT-4 leukemia 71.4%

N#CCCc1ccc(O)cc1
inactive: SN12C renal 107% | UO-31 renal 90.5% | TK-10 renal 113% | ACHN renal 99.9% | CAKI-1 renal 95.4% | A498 renal 104% | MOLT-4 leukemia 98.5%

O=C1OC(c2ccc(F)cc2)CC1CN1CCOCC1 (stereo not given)
inactive: SN12C renal 102% | UO-31 renal 83.5% | TK-10 renal 83.2% | ACHN renal 105% | CAKI-1 renal 85.8% | MOLT-4 leukemia 102%

N#CC(=Nc1cccc(F)c1)C1=C(O)c2ccccc2C1=O
inactive: SN12C renal 82.8% | UO-31 renal 78.6% | TK-10 renal 110% | ACHN renal 87.1% | CAKI-1 renal 47% | A498 renal 79.4% | MOLT-4 leukemia 96.5%

COC(=O)Nc1cccc(Cl)c1OC
inactive: SN12C renal 112% | UO-31 renal 95.6% | TK-10 renal 120% | ACHN renal 99.8% | CAKI-1 renal 94.5% | A498 renal 61.9% | MOLT-4 leukemia 103%

O=C(Nc1ccccc1)OCCc1ccccc1
inactive: SN12C renal 95.3% | UO-31 renal 103% | TK-10 renal 95.2% | ACHN renal 104% | CAKI-1 renal 88.5% | MOLT-4 leukemia 101%

Cc1cc(=O)n(-c2ccc(F)cc2)[nH]1
inactive: SN12C renal 104% | UO-31 renal 83.3% | TK-10 renal 136% | ACHN renal 96% | CAKI-1 renal 98.9% | A498 renal 99.7% | MOLT-4 leukemia 99.7%

CCCCC(=O)c1ccc(OC)cc1
inactive: SN12C renal 105% | UO-31 renal 97% | ACHN renal 96.3% | CAKI-1 renal 99.2% | A498 renal 84.1% | CCRF-CEM leukemia 92.1% | MOLT-4 leukemia 104%

CSC(=N\N=C\c1ccc(N(C)C)cc1)/N=C/N(C)C
inactive: SN12C renal 108% | UO-31 renal 101% | TK-10 renal 131% | ACHN renal 101% | CAKI-1 renal 104% | A498 renal 97% | MOLT-4 leukemia 101%

O=C(Cc1ccc(OCc2ccccc2)cc1)NCc1ccc2c(c1)OCO2
inactive: SN12C renal 89.9% | UO-31 renal 73.7% | TK-10 renal 77% | ACHN renal 104% | CAKI-1 renal 32.5% | MOLT-4 leukemia 55.2%

N#Cc1ccc(OC(=O)Nc2ccc(Cl)c(Cl)c2)cc1
inactive: SN12C renal 79.5% | UO-31 renal 60.6% | TK-10 renal 90.7% | ACHN renal 50.8% | CAKI-1 renal 35.8% | A498 renal 106% | MOLT-4 leukemia 79.9%

COc1ccc(/C(C#N)=C2C=C/C(=N/O)c3ccccc3\2)cc1
inactive: SN12C renal 23.7% | UO-31 renal 31.1% | TK-10 renal 54.5% | ACHN renal 22.6% | CAKI-1 renal 25.5% | MOLT-4 leukemia 19.2%
active: A498 renal -8.12%

S=C1NCc2cncnc2N1
inactive: SN12C renal 107% | UO-31 renal 88.8% | TK-10 renal 97.8% | ACHN renal 93% | CAKI-1 renal 85.5% | A498 renal 104% | MOLT-4 leukemia 95.6%

COC(=O)CCCCC1=CCC2C(=O)C=C(O)C2C1 (stereo not given)
inactive: SN12C renal 102% | UO-31 renal 89.9% | TK-10 renal 96.4% | ACHN renal 98.9% | MOLT-4 leukemia 82.7%

O=C(O)CCC(=O)OC(C1CO1)C(OC(=O)CCC(=O)O)C1CO1 (stereo not given)
inactive: SN12C renal 109% | UO-31 renal 85.3% | TK-10 renal 93.2% | ACHN renal 101% | CAKI-1 renal 106% | A498 renal 80.5% | CCRF-CEM leukemia 101% | MOLT-4 leukemia 99.8%

CC(=O)c1ccc2c(ccc3ccccc32)c1
inactive: SN12C renal 102% | UO-31 renal 100% | ACHN renal 110% | CAKI-1 renal 107% | A498 renal 92.8% | CCRF-CEM leukemia 86.2% | MOLT-4 leukemia 93%

CC(=O)c1ccc(N=C(C#N)C2=C(O)c3ccccc3C2=O)cc1
inactive: SN12C renal 103% | UO-31 renal 90.8% | TK-10 renal 129% | ACHN renal 106% | CAKI-1 renal 105% | A498 renal 88.1% | CCRF-CEM leukemia 104% | MOLT-4 leukemia 92.1%

CC1CCC2C(C)(C)C3CC12CC1OC13C (stereo not given)
inactive: SN12C renal 97.1% | UO-31 renal 109% | TK-10 renal 104% | ACHN renal 103% | CAKI-1 renal 98.5% | A498 renal 94% | CCRF-CEM leukemia 112% | MOLT-4 leukemia 110%

O=C1C=C(Nc2ccc([N+](=O)[O-])cc2)c2ccccc2C1=O
inactive: SN12C renal 39.8% | UO-31 renal 30% | TK-10 renal 80.4% | ACHN renal 45.8% | CAKI-1 renal 67.9% | A498 renal 40.6% | CCRF-CEM leukemia 38.9% | MOLT-4 leukemia 28.5%

O=C(O)/C=C/C(=O)NCc1ccccc1
inactive: SN12C renal 108% | UO-31 renal 90.9% | ACHN renal 97.9% | CAKI-1 renal 102% | A498 renal 109% | MOLT-4 leukemia 101%

O=[N+]([O-])c1ccccc1S(=O)c1ccccc1[N+](=O)[O-]
inactive: SN12C renal 99.7% | UO-31 renal 73.4% | TK-10 renal 135% | ACHN renal 106% | CAKI-1 renal 61.7% | MOLT-4 leukemia 42%

Reference: PubChem BioAssay (NCI)
